NPC1 promoter act – NPC1 promoter activation. 320,000 compounds, 2.4% hits. Huh7 NPC1 promoter luciferase reporter, 24 h. Potency, µM (top dose mostly 9.22 µM), without a hit: at the top dose activation, actives largely listed as activators; note: % of control where 0% means no effect; nearly all actives have a fitted effect of over 60% in size
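Compounds in DMSO were transferred onto Huh7 NPC1-luciferase reporter cells pre-incubated 2 h; after 24 h at 37 °C, Amplite reagent was dispensed and luminescence recorded 10 min later.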
ELG1 genotoxic – inducers of genotoxicity in HEK293T ELG1-luciferase cells; HEK293T ELG1-luciferase reporter, luminescence, 16 h; Potency, µM (doses to about 46 µM), for inactives: at the top dose activity change, positive = activation, hits mostly activators; 330,000 compounds, 1.3% hits; note: % of control where 0% means no effect; nearly all actives have a fitted effect of over 60% in size
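Step 1: seed 2,000 HEK293T ELG1-luciferase cells per well. Step 2: add compound or DMSO, incubate 16 hr at 37 °C. Step 3: ONE-Glo, 30 min at room temperature, read luminescence.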
SMN2 splice up – SMN2 splice variant enhancement; HEK293 SMN2-luciferase splicing reporter, luminescence, 30-36 h; Potency, µM (doses to about 46.1 µM), for inactives: at the top dose activity change, positive = activation, hits mostly activators; 210,000 compounds, 2.8% hits; note: % of control where 0% means no effect; nearly all actives have a fitted effect of over 55% in size
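HEK293 cells carry an SMN2 […]–luciferase reporter in which exon 7 inclusion puts luciferase in frame. Cells were plated 10-12 h before compound addition, then incubated 30-36 h at 37C. ONE-Glo luminescence was read; sodium butyrate at 4.5 mM final served as control.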
Rab9 promoter act – Rab9 promoter activation | Huh7 Rab9 promoter-luciferase reporter, luminescence, 24 h | Potency, µM (titrated, usually from 9.22 µM), for the others: at the highest dose activation, negative = inhibition, most hits filed as activators | 320,000 compounds, 2.8% hits; note: % of control where 0% means no effect; nearly all actives have a fitted effect of over 60% in size
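Huh7 cells stably carrying a Rab9 promoter-luciferase reporter, 1500 cells per well in OP-MEM I with 10% FBS, treated with compound 24 hours at 37C. Luciferase activity read by luminescence after 10 minutes with Amplite reagent.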
Luc counter – Kinase-Glo luciferase inhibition (counter-screen); Kinase-Glo luciferase, ATP luminescence, 8 min; 200,000 compounds, 0.28% hits; AID 1379; Potency, µM (top dose mostly 38.3 µM), for inactives: at the top dose activity change, negative = inhibition, usual class: inhibitors; note: % is set by controls: 0 for no effect and ±100 for the full control effect; nearly all actives have a fitted effect of over 60% in size
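Compound is pinned into ATP-containing buffer (10 uM ATP, imidazole pH 7.2, 7 mM MgCl2). Kinase-Glo luciferase reagent is then added. Light output is recorded following an 8-min room-temperature incubation.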
FLuc modulator – firefly luciferase modulation, counter-screen for miR-21 project. P08659. Potency, µM (series often up to 57.5 µM), for the others: top-dose activity change, negative = inhibition, hits mostly inhibitors. AID 588342. 360,000 compounds, 6.9% hits. purified FLuc, Km substrates, luminescence inhibition;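 note: plate controls were vehicle for no effect and reference inhibitor for full effect; nearly all actives have a fitted effect of over 55% in size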
Target sequence (P08659 whole entry, looked up): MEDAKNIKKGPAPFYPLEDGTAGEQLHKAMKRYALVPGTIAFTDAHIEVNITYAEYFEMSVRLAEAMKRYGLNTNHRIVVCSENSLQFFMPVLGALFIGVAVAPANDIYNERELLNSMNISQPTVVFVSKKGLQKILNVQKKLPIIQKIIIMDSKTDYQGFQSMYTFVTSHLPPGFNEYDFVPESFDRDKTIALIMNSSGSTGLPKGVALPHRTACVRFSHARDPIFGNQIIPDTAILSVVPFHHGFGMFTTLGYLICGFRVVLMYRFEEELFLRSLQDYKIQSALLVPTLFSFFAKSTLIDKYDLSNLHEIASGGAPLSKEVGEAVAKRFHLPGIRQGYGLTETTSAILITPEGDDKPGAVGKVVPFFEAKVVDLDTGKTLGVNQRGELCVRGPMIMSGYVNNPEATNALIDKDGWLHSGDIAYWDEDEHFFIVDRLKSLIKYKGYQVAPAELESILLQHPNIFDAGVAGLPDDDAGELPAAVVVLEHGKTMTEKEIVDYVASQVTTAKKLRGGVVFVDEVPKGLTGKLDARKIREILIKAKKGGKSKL
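Purified P. pyralis luciferase (10nM final) with 10uM D-luciferin and 10uM ATP (Km levels) in 50mM Tris acetate pH 7.5, 10mM Mg acetate, 0.01% Tween-20, 0.05% BSA; qHTS 6-point titration, ~60 µM downward; luminescence read.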
Starred values were filed as active, the others as inactive. This is a sample that favours compounds with a hit; in the whole collection about 7.3% have one here. Calls come from the whole dose curve; as a rule, active = well fitted curve in the direction sought with a large enough effect; inconclusive = small, poorly fitted or top-dose-only effect, or another doubt; inactive = no such curve, though single readings can be large; an effect the other way counts as inactive or inconclusive. Potency is the fitted concentration of half-maximal effect.

How did Cc1ccc(-c2ccc(/C=N/NC(N)=S)o2)cc1 do in these assays?
NPC1 promoter act: inconclusive; ELG1 genotoxic: 12%; Rab9 promoter act: inconclusive; FLuc modulator: 6.7µM*

What do the screens show for `COc1cc(C=O)ccc1OCCOc1ccccc1[N+](=O)[O-]`?
NPC1 promoter act: -1%; ELG1 genotoxic: 11%; SMN2 splice up: 17%; Rab9 promoter act: -4%; Luc counter: 0%; FLuc modulator: 21µM*

What do the screens show for `COc1ccc(C(=O)Nc2ccccc2C(=O)Nc2ccncc2)cc1`?
NPC1 promoter act: inconclusive; ELG1 genotoxic: inconclusive; Rab9 promoter act: inconclusive; FLuc modulator: 1.7µM*

Results for Cc1cc(C)c2c(C)c(C(=O)NCc3ccc(S(N)(=O)=O)cc3)oc2c1 ?
NPC1 promoter act: -6%; ELG1 genotoxic: 13%; SMN2 splice up: 10%; Rab9 promoter act: -2%; Luc counter: 4%; FLuc modulator: 0%

How did O=C(Nc1ccc(NC(=O)c2ccccc2Br)cc1)c1ccccc1 do in these assays?
NPC1 promoter act: 23%; ELG1 genotoxic: inconclusive; Rab9 promoter act: 16%; FLuc modulator: -5%

How did CCCc1nn(C)c(C(=O)Nc2cccc(C)c2)c1Cl do in these assays?
NPC1 promoter act: inconclusive; ELG1 genotoxic: inconclusive; SMN2 splice up: 19%; Rab9 promoter act: inconclusive; Luc counter: -1%; FLuc modulator: 17µM*

How did CC(=O)Oc1ccc2c(c1)O/C(=C\c1ccncc1)C2=O do in these assays?
NPC1 promoter act: -3%; ELG1 genotoxic: 1%; Rab9 promoter act: 1%; FLuc modulator: inconclusive

How did Cc1ccc(-c2noc(-c3ccccc3C(=O)NCc3ccco3)n2)cc1 do in these assays?
NPC1 promoter act: 16%; ELG1 genotoxic: 6%; Rab9 promoter act: 16%; FLuc modulator: 5.4µM*

What do the screens show for `c1ccc(Nc2nc(CSc3ncn[nH]3)cs2)cc1`?
NPC1 promoter act: inconclusive; ELG1 genotoxic: 11%; SMN2 splice up: -28%; Rab9 promoter act: inconclusive; Luc counter: -1%; FLuc modulator: 15µM*

Results for O=C1C(=O)c2ccc(-c3ccccc3)cc2-c2ccccc21 ?
NPC1 promoter act: -42%; ELG1 genotoxic: -13%; SMN2 splice up: -99%; Rab9 promoter act: -38%; Luc counter: 1%; FLuc modulator: 3%

Results for COc1cc(C(=O)N/N=C(\C)c2ccccn2)cc(OC)c1OC ?
NPC1 promoter act: -3%; ELG1 genotoxic: 6%; Rab9 promoter act: 4%; FLuc modulator: 7%

What do the screens show for `CCOC(=O)/C(C#N)=C/c1ccc(-c2ccc(Br)cc2)o1`?
SMN2 splice up: 12%; FLuc modulator: 6.7µM*

What do the screens show for `COc1ccc(CNC(=O)C(=O)NC2CC(C)(C)NC(C)(C)C2)cc1`?
NPC1 promoter act: -1%; ELG1 genotoxic: 1%; SMN2 splice up: 17%; Rab9 promoter act: -3%; Luc counter: 0%; FLuc modulator: -1%

How did COC(=O)c1c(NC(=O)c2ccc(OC)cc2OC)sc2c1CCCCC2 do in these assays?
SMN2 splice up: 9%; FLuc modulator: 6µM*

Results for CN1/C(=C\C(=O)c2cccs2)C(C)(C)c2ccccc21 ?
NPC1 promoter act: 7%; ELG1 genotoxic: -1%; SMN2 splice up: -25%; Rab9 promoter act: 0%; Luc counter: -3%; FLuc modulator: inconclusive

What do the screens show for `CCN(CC)S(=O)(=O)c1ccc(N2CCCCC2)c(NC(=O)/C=C/c2cc(OC)c(OC)c(OC)c2)c1`?
NPC1 promoter act: 14%; ELG1 genotoxic: 1%; SMN2 splice up: 27%; Rab9 promoter act: -6%; Luc counter: -1%; FLuc modulator: 1%

Screening results deposited in PubChem BioAssay by National Center for Advancing Translational Sciences (NCATS).
